Source: the supplement of paper PMC10849652
The full data set covers some 7,900 targets. This sample favours those with a hit. About 0.6% of all pairs of compound and target were hits. Unmarked numbers belong to inactive results.

How the values were obtained:
Test in all cases: log2 fold change, soluble protein after heating vs DMSO (PISA); higher = thermal stabilisation; K562 cells, 10 uM, 30 min; active = over 0.2 and 3.5 SD of the protein, either way, in both replicates (recomputed)
[1] = compound: COC1=CC=C(C=C1)CN2C=CC3=C2C=C(C=C3)C(=O)NO
In short: (§1)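 K562 cells at 2×10^6 cells/mL were treated for 30 min with 10 μM compound, and aliquots were heated for 3 min over 48°C-58°C before pooling. Extraction used PBS with 0.5% NP-40 at 4°C, and soluble protein was the supernatant after 21,000xg for 90 min, measured by TMTpro 16plex LC-MS/MS with channel sums equalised. Thermal stability values, relative to control samples and from duplicates, are log2 fold changes.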

filanesib = compound: CON(C)C(=O)N1N=C(c2cc(F)ccc2F)S[C@@]1(CCCN)c1ccccc1 [filanesib]
In short: as §1

zotarolimus = compound: CO[C@H]1C[C@@H]2CC[C@@H](C)[C@@](O)(O2)C(=O)C(=O)N2CCCC[C@H]2C(=O)O[C@H]([C@H](C)C[C@@H]2CC[C@H](n3cnnn3)[C@H](OC)C2)CC(=O)[C@H](C)/C=C(\C)[C@@H](O)[C@@H](OC)C(=O)[C@H](C)C[C@H](C)/C=C/C=C/C=C/1C [zotarolimus]
In short: as §1

idasanutlin = compound: COc1cc(C(=O)O)ccc1NC(=O)[C@@H]1N[C@@H](CC(C)(C)C)[C@](C#N)(c2ccc(Cl)cc2F)[C@H]1c1cccc(Cl)c1F [idasanutlin]
In short: as §1

alisertib = compound: COc1cc(Nc2ncc3c(n2)-c2ccc(Cl)cc2C(c2c(F)cccc2OC)=NC3)ccc1C(=O)O [alisertib]
In short: as §1

[2] = compound: COc1cc2nc(-c3cc(F)ccc3O)nc(N[C@@H]3CNC[C@H]3C(C)(C)O)c2cc1OC
In short: as §1

gefitinib = compound: COc1cc2ncnc(Nc3ccc(F)c(Cl)c3)c2cc1OCCCN1CCOCC1 [gefitinib]
In short: as §1

[3] = compound: COc1cccc2cc(-c3nc([C@H]4CC[C@H](C(=O)O)CC4)n4ncnc(N)c34)[nH]c12
In short: as §1

lapatinib = compound: CS(=O)(=O)CCNCc1ccc(-c2ccc3ncnc(Nc4ccc(OCc5cccc(F)c5)c(Cl)c4)c3c2)o1 [lapatinib]
In short: as §1

pictilisib = compound: CS(=O)(=O)N1CCN(Cc2cc3nc(-c4cccc5[nH]ncc45)nc(N4CCOCC4)c3s2)CC1 [pictilisib]
In short: as §1

[4] = compound: CS(=O)(=O)c1ccc(-c2cnc(N)c(C(=O)Nc3ccccc3)n2)cc1
In short: as §1

crizotinib = compound: C[C@@H](Oc1cc(-c2cnn(C3CCNCC3)c2)cnc1N)c1c(Cl)ccc(F)c1Cl [crizotinib]
In short: as §1

[5] = compound: C[C@@H]1COCCN1C2=NC(=NC(=C2)C3(CC3)S(=O)(=O)C)C4=C5C=CNC5=CC=C4
In short: as §1

[6] = compound: C[C@H](C1=CC=C(C=C1)C(=O)NC2=C3C=CNC3=NC=C2)N
In short: as §1

duvelisib = compound: C[C@H](Nc1ncnc2nc[nH]c12)c1cc2cccc(Cl)c2c(=O)n1-c1ccccc1 [duvelisib]
In short: as §1

gandotinib = compound: Cc1cc(Nc2cc(CN3CCOCC3)c3nc(C)c(Cc4ccc(Cl)cc4F)n3n2)n[nH]1 [gandotinib]
In short: as §1

tozasertib = compound: Cc1cc(Nc2cc(N3CCN(C)CC3)nc(Sc3ccc(NC(=O)C4CC4)cc3)n2)n[nH]1 [tozasertib]
In short: as §1

[7] = compound: Cc1cc(SCc2sc(-c3ccc(C(F)(F)F)cc3)nc2C)ccc1OCC(=O)O
In short: as §1

doramapimod = compound: Cc1ccc(-n2nc(C(C)(C)C)cc2NC(=O)Nc2ccc(OCCN3CCOCC3)c3ccccc23)cc1 [doramapimod]
In short: as §1

ispinesib = compound: Cc1ccc(C(=O)N(CCCN)[C@@H](c2nc3cc(Cl)ccc3c(=O)n2Cc2ccccc2)C(C)C)cc1 [ispinesib]
In short: as §1

UniProt P28340, sequence (P28340 whole entry, looked up): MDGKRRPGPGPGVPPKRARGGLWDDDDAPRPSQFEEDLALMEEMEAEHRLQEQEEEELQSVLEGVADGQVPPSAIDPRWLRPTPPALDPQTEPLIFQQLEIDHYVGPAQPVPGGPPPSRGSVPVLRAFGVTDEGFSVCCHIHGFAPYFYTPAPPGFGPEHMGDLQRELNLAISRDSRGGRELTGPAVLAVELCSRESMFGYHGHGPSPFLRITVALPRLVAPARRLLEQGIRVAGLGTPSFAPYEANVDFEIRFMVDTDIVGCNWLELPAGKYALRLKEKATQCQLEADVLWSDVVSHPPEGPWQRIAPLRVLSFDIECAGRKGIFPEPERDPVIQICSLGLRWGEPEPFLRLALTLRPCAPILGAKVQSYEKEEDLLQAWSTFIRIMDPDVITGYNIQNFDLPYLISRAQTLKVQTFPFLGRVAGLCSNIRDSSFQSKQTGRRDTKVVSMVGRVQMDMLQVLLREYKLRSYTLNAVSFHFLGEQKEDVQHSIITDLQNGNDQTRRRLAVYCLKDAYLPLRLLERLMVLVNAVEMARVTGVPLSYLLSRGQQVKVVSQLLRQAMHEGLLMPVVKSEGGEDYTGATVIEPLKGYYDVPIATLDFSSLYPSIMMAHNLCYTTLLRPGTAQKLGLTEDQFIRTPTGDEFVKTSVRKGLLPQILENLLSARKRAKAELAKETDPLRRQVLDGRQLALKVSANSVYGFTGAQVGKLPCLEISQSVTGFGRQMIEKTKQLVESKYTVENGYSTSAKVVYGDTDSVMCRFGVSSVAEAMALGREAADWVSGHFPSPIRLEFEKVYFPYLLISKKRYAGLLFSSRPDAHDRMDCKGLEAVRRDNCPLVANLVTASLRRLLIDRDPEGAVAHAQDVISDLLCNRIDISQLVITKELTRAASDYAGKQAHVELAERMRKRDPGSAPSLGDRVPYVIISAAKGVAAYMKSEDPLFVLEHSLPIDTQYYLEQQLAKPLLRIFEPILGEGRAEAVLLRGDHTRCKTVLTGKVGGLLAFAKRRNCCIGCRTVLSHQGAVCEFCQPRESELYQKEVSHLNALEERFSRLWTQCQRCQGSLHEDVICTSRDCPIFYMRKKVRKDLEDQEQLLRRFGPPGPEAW
UniProt Q08752, sequence (Q08752 whole entry, looked up): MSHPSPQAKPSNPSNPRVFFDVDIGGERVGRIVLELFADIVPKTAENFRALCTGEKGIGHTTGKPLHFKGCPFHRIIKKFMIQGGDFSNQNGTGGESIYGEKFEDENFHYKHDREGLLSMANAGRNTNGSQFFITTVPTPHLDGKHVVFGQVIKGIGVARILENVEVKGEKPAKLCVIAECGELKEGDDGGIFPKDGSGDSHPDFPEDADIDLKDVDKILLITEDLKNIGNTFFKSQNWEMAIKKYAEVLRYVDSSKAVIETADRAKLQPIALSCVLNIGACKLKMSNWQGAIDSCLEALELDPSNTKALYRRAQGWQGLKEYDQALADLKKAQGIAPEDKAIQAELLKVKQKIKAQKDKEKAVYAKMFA
UniProt P29590, sequence (P29590 whole entry, looked up): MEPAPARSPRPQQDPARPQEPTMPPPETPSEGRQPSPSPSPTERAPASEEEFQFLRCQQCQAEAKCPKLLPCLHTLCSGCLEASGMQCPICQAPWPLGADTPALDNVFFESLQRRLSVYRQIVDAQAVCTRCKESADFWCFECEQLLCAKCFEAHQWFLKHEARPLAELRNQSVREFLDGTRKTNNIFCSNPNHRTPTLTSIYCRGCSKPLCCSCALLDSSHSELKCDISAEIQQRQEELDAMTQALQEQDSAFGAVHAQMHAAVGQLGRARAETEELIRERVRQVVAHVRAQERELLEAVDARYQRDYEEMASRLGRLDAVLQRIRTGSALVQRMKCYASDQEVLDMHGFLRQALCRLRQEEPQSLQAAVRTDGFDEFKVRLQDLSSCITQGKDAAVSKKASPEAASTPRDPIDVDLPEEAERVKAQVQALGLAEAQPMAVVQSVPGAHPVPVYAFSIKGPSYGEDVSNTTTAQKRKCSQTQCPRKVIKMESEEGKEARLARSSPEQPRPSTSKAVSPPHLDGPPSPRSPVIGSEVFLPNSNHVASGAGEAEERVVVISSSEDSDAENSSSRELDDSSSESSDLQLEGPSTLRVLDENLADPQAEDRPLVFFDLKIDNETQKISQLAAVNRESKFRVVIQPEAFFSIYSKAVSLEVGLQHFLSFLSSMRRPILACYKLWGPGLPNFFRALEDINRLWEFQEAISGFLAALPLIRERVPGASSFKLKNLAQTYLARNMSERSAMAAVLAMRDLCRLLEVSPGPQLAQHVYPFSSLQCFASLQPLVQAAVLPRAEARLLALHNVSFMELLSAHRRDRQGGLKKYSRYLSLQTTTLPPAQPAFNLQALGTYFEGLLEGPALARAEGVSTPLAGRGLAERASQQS
UniProt O43242, sequence (O43242 whole entry, looked up): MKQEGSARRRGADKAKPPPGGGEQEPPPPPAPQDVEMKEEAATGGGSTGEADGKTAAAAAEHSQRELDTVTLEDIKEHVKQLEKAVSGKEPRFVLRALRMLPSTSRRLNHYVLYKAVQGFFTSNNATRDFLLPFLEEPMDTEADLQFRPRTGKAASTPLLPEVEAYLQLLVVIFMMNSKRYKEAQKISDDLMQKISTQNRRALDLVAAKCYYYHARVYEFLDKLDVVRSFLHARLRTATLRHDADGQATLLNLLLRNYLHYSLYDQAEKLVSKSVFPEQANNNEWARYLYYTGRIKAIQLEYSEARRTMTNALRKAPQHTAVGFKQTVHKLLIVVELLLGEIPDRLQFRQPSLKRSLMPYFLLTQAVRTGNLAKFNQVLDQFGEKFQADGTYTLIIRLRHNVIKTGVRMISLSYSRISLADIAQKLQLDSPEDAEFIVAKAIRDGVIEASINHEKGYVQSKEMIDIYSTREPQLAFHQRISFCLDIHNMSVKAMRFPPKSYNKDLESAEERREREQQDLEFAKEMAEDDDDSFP
UniProt Q00577, sequence (Q00577 whole entry, looked up): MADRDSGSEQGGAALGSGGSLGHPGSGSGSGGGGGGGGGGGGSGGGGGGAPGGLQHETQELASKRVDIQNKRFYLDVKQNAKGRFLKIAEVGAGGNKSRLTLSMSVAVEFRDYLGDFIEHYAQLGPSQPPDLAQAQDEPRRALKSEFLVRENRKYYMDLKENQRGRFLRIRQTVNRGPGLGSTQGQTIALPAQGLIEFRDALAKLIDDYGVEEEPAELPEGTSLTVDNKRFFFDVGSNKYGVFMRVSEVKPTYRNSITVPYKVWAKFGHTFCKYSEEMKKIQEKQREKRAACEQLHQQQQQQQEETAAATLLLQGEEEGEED
UniProt O95997, sequence (O95997 whole entry, looked up): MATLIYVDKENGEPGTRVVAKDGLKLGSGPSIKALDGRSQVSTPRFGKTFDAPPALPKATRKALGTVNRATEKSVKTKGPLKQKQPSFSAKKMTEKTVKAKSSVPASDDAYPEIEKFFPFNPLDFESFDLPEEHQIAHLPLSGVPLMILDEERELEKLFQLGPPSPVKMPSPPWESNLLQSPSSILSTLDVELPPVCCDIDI
UniProt P0CG38, sequence (P0CG38 whole entry, looked up): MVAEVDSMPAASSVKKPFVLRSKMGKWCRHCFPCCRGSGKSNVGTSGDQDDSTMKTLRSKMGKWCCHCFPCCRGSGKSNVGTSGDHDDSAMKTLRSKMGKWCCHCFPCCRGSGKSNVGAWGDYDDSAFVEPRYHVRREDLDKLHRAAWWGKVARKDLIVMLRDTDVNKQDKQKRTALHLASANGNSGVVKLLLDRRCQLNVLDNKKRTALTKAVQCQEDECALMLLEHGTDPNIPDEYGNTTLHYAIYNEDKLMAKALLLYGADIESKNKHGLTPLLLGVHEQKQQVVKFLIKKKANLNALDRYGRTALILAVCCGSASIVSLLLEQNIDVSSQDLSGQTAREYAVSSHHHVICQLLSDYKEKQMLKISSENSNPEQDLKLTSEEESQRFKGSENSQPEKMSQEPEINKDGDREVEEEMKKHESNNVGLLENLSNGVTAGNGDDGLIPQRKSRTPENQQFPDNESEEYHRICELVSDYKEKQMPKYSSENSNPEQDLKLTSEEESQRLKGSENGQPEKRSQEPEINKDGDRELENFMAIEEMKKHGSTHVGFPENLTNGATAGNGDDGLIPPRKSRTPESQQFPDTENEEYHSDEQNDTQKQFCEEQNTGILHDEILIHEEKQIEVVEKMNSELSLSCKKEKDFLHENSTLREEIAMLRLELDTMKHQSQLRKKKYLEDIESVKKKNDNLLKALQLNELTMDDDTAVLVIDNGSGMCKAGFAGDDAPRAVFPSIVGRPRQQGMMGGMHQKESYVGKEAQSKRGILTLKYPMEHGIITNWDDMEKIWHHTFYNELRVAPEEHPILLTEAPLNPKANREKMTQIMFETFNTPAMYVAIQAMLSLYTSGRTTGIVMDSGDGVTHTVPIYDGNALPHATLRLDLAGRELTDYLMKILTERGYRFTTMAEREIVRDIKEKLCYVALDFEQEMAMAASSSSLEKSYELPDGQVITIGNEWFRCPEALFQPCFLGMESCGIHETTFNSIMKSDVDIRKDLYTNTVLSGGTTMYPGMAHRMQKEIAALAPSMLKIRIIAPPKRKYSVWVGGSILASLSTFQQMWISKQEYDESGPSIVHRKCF
UniProt Q15365, sequence (Q15365 whole entry, looked up): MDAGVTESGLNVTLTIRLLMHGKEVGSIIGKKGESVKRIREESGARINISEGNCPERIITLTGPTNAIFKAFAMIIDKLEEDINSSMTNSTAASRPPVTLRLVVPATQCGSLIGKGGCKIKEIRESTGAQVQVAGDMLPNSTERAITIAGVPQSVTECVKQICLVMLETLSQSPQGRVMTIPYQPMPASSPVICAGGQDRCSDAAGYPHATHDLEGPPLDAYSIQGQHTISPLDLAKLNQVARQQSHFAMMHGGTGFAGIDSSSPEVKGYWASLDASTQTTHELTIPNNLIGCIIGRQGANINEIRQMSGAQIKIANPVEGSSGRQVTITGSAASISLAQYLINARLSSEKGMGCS
UniProt Q15121, sequence (Q15121 whole entry, looked up): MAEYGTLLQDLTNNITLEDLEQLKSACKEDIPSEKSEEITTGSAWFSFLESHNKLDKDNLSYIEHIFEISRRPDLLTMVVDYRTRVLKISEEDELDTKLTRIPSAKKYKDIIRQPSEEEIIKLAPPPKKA

| Target | log2 fold change [1] | log2 fold change (filanesib) | log2 fold change (zotarolimus) | log2 fold change (idasanutlin) | log2 fold change (alisertib) | log2 fold change [2] | log2 fold change (gefitinib) | log2 fold change [3] | log2 fold change (lapatinib) | log2 fold change (pictilisib) | log2 fold change [4] | log2 fold change (crizotinib) | log2 fold change [5] | log2 fold change [6] | log2 fold change (duvelisib) | log2 fold change (gandotinib) | log2 fold change (tozasertib) | log2 fold change [7] | log2 fold change (doramapimod) | log2 fold change (ispinesib) |
| --- | --- | --- | --- | --- | --- | --- | --- | --- | --- | --- | --- | --- | --- | --- | --- | --- | --- | --- | --- | --- |
| PURA (UniProt Q00577) | -0.336 | 0.277 | -0.093 | 0.179 | -0.106 | -0.052 | -0.024 | -0.113 | 0.104 | -0.071 | -0.064 | 0.03 | -0.44 | 0.287 | -0.165 | 0.334 | 0.069 | -0.012 | 0.063 | -0.143 |
| PCBP1 (UniProt Q15365) | 0.076 | -0.036 | 0.102 | -0.044 | -0.015 | -0.014 | -0.003 | -0.003 | -0.022 | -0.036 | 0.012 | 0 | 0.094 | -0.012 | 0.042 | -0.12 | 0.047 | 0.07 | -0.016 | 0.028 |
| PRPSAP2 (UniProt O60256) | -0.168 | 0.084 | 0.029 | 0.012 | -0.078 | 0.011 | -0.022 | 0.025 | -0.011 | -0.233 (active) | 0 | 0.01 | 0.112 | -0.016 | -0.013 | 0.114 | 0.038 | 0.023 | -0.007 | 0.012 |
| POLD1 (UniProt P28340) | 0.025 | -0.038 | 0.007 | 0.024 | -0.042 | -0.006 | 0.007 | 0.047 | 0.01 | 0 | 0.019 | -0.042 | 0.041 | -0.025 | 0.004 | 0.036 | 0.016 | 0.046 | -0.018 | -0.01 |
| PSMD3 (UniProt O43242) | -0.058 | 0.061 | 0.021 | 0.003 | -0.075 | -0.089 | -0.035 | -0.011 | 0.061 | -0.023 | 0.058 | 0.003 | -0.003 | 0.094 | -0.028 | 0.028 | 0.033 | 0.047 | 0.047 | 0.013 |
| POTEI (UniProt P0CG38) | 0.033 | 0.04 | 0.025 | -0.007 | 0.037 | -0.003 | 0.015 | 0.067 | -0.006 | 0.012 | -0.009 | 0.109 | 0.241 | -0.096 | 0.019 | -0.019 | 0.032 | -0.021 | -0.739 (active) | 0.131 |
| PDCD4 (UniProt Q53EL6) | 0.055 | -0.153 | 0.251 | -0.161 | -0.025 | 0.018 | 0.057 | 0.16 | 0.032 | 0.083 | 0.096 | 0.09 | 0.303 | 0.007 | 0.133 | -0.141 | 0.126 | 0.066 | -0.047 | 0.039 |
| PTTG1 (UniProt O95997) | 0.011 | 0.052 | -0.077 | -0.011 | -0.022 | -0.156 | -0.048 | -0.058 | -0.013 | -0.07 | -0.093 | -0.012 | -0.085 | -0.044 | 0.068 | -0.108 | -0.015 | 0.021 | 0.076 | -0.034 |
| PRPF40A (UniProt O75400) | 0.082 | 0.135 | 0.029 | 0.058 | 0.024 | -0.091 | 0.042 | -0.045 | 0.018 | -0.027 | -0.023 | 0.071 | 0.105 | -0.061 | 0.018 | -0.04 | 0.061 | 0.104 | 0.021 | -0.034 |
| POLR2K (UniProt P53803) | -0.052 | 0.071 | -0.05 | -0.101 | -0.005 | 0.134 | -0.012 | -0.213 | 0.003 | 0.117 | 0.029 | 0.18 | 0.074 | 0.098 | 0.154 | -0.011 | -0.065 | 0.001 | -0.059 | 0.029 |
| PML (UniProt P29590) | -0.043 | 0.014 | 0.041 | 0.003 | -0.022 | -0.026 | -0.015 | -0.081 | 0.024 | 0.119 | -0.011 | 0.017 | 0.025 | -0.027 | 0.072 | -0.019 | 0.07 | -0.051 | -0.054 | -0.027 |
| PRKACA (UniProt P17612) | 0.05 | -0.076 | -0.034 | 0.006 | -0.078 | 0.088 | -0.004 | 0.028 | 0.025 | 0.068 | 0.009 | -0.088 | 0.046 | 0.043 | -0.02 | -0.105 | -0.014 | 0.112 | 0.019 | 0.053 |
| PRKCA (UniProt P17252) | -0.005 | -0.066 | 0.008 | 0.01 | -0.019 | 0.057 | -0.002 | 0.017 | -0.027 | 0.055 | -0.023 | -0.081 | 0.044 | -0.041 | 0.158 | -0.227 | -0.052 | 0.232 | 0.01 | -0.112 |
| PRKAB1 (UniProt Q9Y478) | 0.024 | -0.022 | 0.07 | -0.223 | -0.105 | -0.034 | -0.024 | 0.05 | -0.049 | -0.063 | 0.013 | -0.252 (active) | 0.029 | -0.063 | 0.01 | -0.057 | -0.013 | 0.069 | 0.013 | -0.013 |
| PEA15 isoform 2 (UniProt Q15121) | 0.011 | -0.079 | 0.05 | -0.02 | -0.047 | -0.009 | 0 | -0.015 | -0.003 | 0.03 | 0.012 | 0.136 | 0.141 | -0.048 | 0.074 | -0.073 | 0.103 | 0.048 | 0.003 | 0.034 |
| PPID (UniProt Q08752) | 0.041 | 0 | 0.056 | -0.055 | -0.009 | 0.093 | 0.112 | -0.091 | -0.041 | 0.039 | 0.055 | -0.102 | 0.046 | 0.071 | -0.024 | -0.145 | 0.043 | 0.088 | 0.007 | -0.08 |
